Drawing on PubChem BioAssay AID1569 (National Center for Advancing Translational Sciences (NCATS), 2009), this text covers Potency for 36 compounds.

Inconclusive results are not listed. Calls of active or inactive are those of the source. The call rests on the fitted dose curve; in most records, active means well fitted inhibition curve with a large enough effect; inconclusive means small, poorly fitted or top-dose-only effect, or effect the other way, or another doubt; inactive means no such curve, though single readings can be large or run the other way.
Potency means the concentration at half of the fitted maximal effect.

A short description of this test: Confirmation Concentration-Response Assay for lipid storage modulators. Further: nearly all actives have a fitted effect of over 80% in size. The note with it: Drosophila S3 cells, lipid droplet BODIPY/CellTracker ratio, 18-24 h; series mostly up to 46.1 µM. The essentials: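 Cells at 5,000/well received compound as a titration plus oleic acid (added as 400 uM solution) and were incubated 18–24 h at 24 °C. BODIPY 493/503 lipid signal and CellTracker Red cell count were read by 488-nm laser-scanning cytometry. Activity was normalised to 20 uM Triacsin C.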
With `COc1ccc(C)cc1NC(=O)C1CCN(S(=O)(=O)c2cccc3cccnc23)CC1`, the Potency was 15.8 µM (active).

In the case of `COc1ccc(CCCc2nnc(SCC(=O)Nc3nc(C)cs3)n2C)cc1C`, the Potency was 1.41 µM (active).

As for `COc1ccc(CCNC(=O)CCC(=O)c2cccs2)cc1OC`, the Potency result is “inactive”.

As to `N#Cc1ccsc1NC(=O)CN1CCN(S(=O)(=O)c2ccccc2C(F)(F)F)CC1`, the Potency is 1.25 µM (active).

Regarding `CC(=O)c1cc(-c2ccccc2)n(CC(=O)N2CCC(C)CC2)c1C`, the Potency is 1.58 µM (active).

For `CCC(C)(C)NC(=O)C(c1ccc(OC)cc1)N(CCOC)C(=O)CCC(=O)Nc1nccs1` (stereo unspecified), the Potency is 19.9 µM (active).

On to `Cc1cccc(-n2ncc3c2CCCC3NC(=O)Cc2c(C)noc2C)c1C` (stereo unspecified), for which the Potency was 14.1 µM (active).

On to `CCOc1ccc2nc(NC(=O)CSc3nc(SC)ns3)sc2c1`, for which the Potency is 4.45 µM (active).

For `Cc1cnc(NC(=O)CSc2ncc(-c3ccccc3)n2Cc2ccco2)s1`, the Potency result was “inactive”.

Turning to `CCN(CC(=O)Nc1c(F)cccc1F)C(=O)CCCc1c[nH]c2ccccc12`, the Potency was 0.628 µM (active).

Turning to `c1ccc(CNc2ncnc3ccccc23)cc1`, the Potency is 12.5 µM (active).

Consider `O=C1C(Nc2ccccc2)=C/C(=N/S(=O)(=O)c2cccs2)c2ccccc21`, for which the Potency is 7.91 µM (active).

For `COc1ccc(CCNC(=O)CSc2nnc(-c3ccccc3)c3ccccc23)cc1OC`, the Potency is 4.45 µM (active).

In the case of `Cc1ccc(NC(=O)CN(C)C(=O)Cn2ncc(Cl)c(Cl)c2=O)cc1`, the Potency is 28.1 µM (active).

Consider `COc1ccc(NC(=O)NC2(C(=O)N3CCCC(C)C3)CCCCC2)cc1` (stereo unspecified), for which the Potency entry was “inactive”.

`O=C1c2ccccc2C(=O)c2c(Nc3ccc(CCO)cc3)ccc(O)c21`: the Potency is 25 µM (active).

On to `COc1ccc(CCNC(=O)C(Sc2ccccn2)c2ccccc2)cc1OC` (stereo unspecified), for which the Potency entry was “inactive”.

Regarding `CCOc1ccc(CCNC(=O)COC(=O)c2ccc(Cl)nc2)cc1OCC`, the Potency entry is “inactive”.

As to `COC(=O)c1ccccc1NC(=O)c1ccc(C#N)cc1`, the Potency was 1.12 µM [activator] (active).

For the compound `Cc1cccc(NC(=O)CNC(=O)C23CC4CC(CC(Cl)(C4)C2)C3)n1`, the Potency was 3.15 µM (active).

Consider `CCc1cccc2cc3c(N)c(C(=O)Nc4ccc(S(=O)(=O)N5CCCC5)cc4)sc3nc12`, for which the Potency was 9.96 µM (active).

`CCc1ccc(NC(=O)COc2ccc(/C=C(/C#N)c3nc4ccccc4[nH]3)cc2OC)cc1`: the Potency was 7.05 µM (active).

`CN1CCN(C(=O)C2(NC(=O)NCc3ccccc3)CCCCC2)CC1`: the Potency entry was “inactive”.

Take `O=C(COC(=O)c1ccc(CO)cc1)NCc1cccs1`: the Potency result was “inactive”.

On to `Cc1cccc(OCc2nnc(SCC(=O)N3c4ccccc4CC3C)n2C)c1C` (stereo unspecified), for which the Potency was 6.28 µM (active).

As for `Cc1cc(C)cc(-n2ncc3c2CCCC3NC(=O)c2csnn2)c1` (stereo unspecified), the Potency was 0.0112 µM (active).

Regarding `CCOc1ccc(CCNC(=O)COC(=O)c2ccc(OC(C)C)cc2)cc1OCC`, the Potency was 0.158 µM (active).

Consider `O=S(=O)(c1ccccc1C(F)(F)F)N1CCC(n2cnc3ccccc32)CC1`, for which the Potency is 0.996 µM (active).

With `CCOc1ccc(CCNC(=O)COC(=O)c2cccc(S(=O)(=O)N3CCCCC3)c2)cc1OCC`, the Potency result was “inactive”.

On to `CCCCCCCCn1c(=O)c(C(=O)OC)c(N)c2ccccc21`, for which the Potency was 7.91 µM (active).

Take `COc1ccc(CCNC(=O)Cn2cccc2C(=O)c2ccccc2C)cc1OC`: the Potency result is “inactive”.

Consider `CCOc1ccc(CCNC(=O)COC(=O)c2ccc3c(c2)OCCO3)cc1OCC`, for which the Potency is 1.41 µM (active).

`COc1ccc2c(c1)O[C@@H](c1cccc(C(F)(F)F)c1)[C@H](OC(=O)NCCc1ccc(OC)c(OC)c1)C2=O`: the Potency was 4.99 µM (active).

For the compound `Cc1ccc(C(NC(=O)C2CCCCC2)c2c(O)ccc3ccccc23)cc1` (stereo unspecified), the Potency was 17.7 µM (active).

`COc1ccc(CCNC(=O)Cn2nnc(-c3ccc(N(C)C)cc3)n2)cc1OC`: the Potency is 0.705 µM (active).

Take `COc1ccc(-c2nc(C)ncc2N=Nc2ccccc2)cc1`: the Potency was 25 µM (active).
